Hits are enriched below; roughly 4.9% of the tested compounds scored in any of these assays.
Beta apoptosis – blocks beta cell apoptosis; protection from apoptosis, % (test concentration not listed); hit rate 0.8% among 300,000; INS-1E cytokine-induced death, ATP luminescence, 48 h; percent of positive-control rescue, neutral wells zero; AID 435005;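 active means Every replicate reaches about 75%, or at least half do and their mean reaches it too, limit read from the data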;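 further: 0% = cytokine-treated negative control wells and 100% = positive control rescue; higher means more ATP so stronger rescue from cytokine killing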
CSC inhib – cancer stem cell inhibition. AID 2717. cancer stem cell-like cells viability, luminescence. hit rate 1.1% among 300,000. inhibition, % at 7.5 µM; in the data active means inhibition above about 75%; tested in HMLE shEcad cells
PP5 primary – inhibitors of human protein phosphatase 5 (PP5) | purified PP5c, OMFP substrate fluorescence | inhibition, % at 6.7 µM | hit rate 0.18% among 320,000 | AID 1987;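 active means inhibition above the campaign's mean inhibition across all tested compounds plus 3 SD, cut at about 9.5% in these data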;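 further: 0% = DMSO only and 100% = 100 µM cantharidin control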
PP1 counter – blocks human PP1-alpha phosphatase, a PP5 counter-screen | purified PP1alpha, OMFP fluorescence | inhibition, % at 6.7 µM | hit rate 0.9% among 320,000 | AID 2235;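 active means inhibition above the mean inhibition of all tested compounds plus 3 SD, computed separately for each screening campaign, cut at about 15% in these data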
Target sequence (P62136 whole entry, looked up): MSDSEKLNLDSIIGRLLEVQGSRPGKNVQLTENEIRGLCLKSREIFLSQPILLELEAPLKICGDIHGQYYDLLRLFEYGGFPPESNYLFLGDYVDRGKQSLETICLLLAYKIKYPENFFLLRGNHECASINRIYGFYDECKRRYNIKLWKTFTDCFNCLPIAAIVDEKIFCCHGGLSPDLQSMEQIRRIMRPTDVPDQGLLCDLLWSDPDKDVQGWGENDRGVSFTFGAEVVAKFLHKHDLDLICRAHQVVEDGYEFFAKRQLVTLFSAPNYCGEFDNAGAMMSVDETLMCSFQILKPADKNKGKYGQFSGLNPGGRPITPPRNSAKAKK
Calb FLC – affects C. albicans growth with fluconazole. C. albicans CaCi-2 (fluconazole-resistant clinical isolate) + fluconazole, Alamar Blue growth, 48 h. growth inhibition, % (concentration not given with the values). hit rate 0.57% among 300,000;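 active means growth inhibition above about 58% in most replicates, limit read from the data, passing the limit was not always enough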;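 further: all wells also contain fluconazole at 8 µg/ml as a sub-toxic cotreatment; 0% = median of DMSO wells and 100% = median of geldanamycin control wells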
Mdm2-MdmX inh – human Mdm2/MdmX binding inhibition; O15151+Q00987; SaOS-2 split-luciferase Mdm2/MdmX complementation, luminescence; inhibition, % at 8 µM; hit rate 3% among 330,000; AID 485346;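 active means inhibition of at least 50% at 8 µM in the primary screen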
PP1 inh confirm – confirmation of human PP1 phosphatase inhibitors; shares compounds with PP1 counter; hit rate 52% among 1,900; inhibition, % at 6.7 µM; purified PP1alpha, OMFP substrate fluorescence;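 active means mean PP1 inhibition above a set limit taken from the earlier primary screen, cut at about 15% in these data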
PP5 counter – inhibits human PP5 phosphatase in PP1 counter-screen. shares compounds with PP1 counter. purified PP5c, OMFP fluorescence. inhibition, % at 6.7 µM. hit rate 4% among 1,900;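 active means mean PP5 inhibition over triplicate wells above about 9.5% taken from the earlier PP1 screen, limit read from the data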
* marks the source's active call; other numbers are inactive results; u = inconclusive; x = not tested or not shown.

SMILES	Beta apoptosis	CSC inhib	PP5 primary	PP1 counter	Calb FLC	Mdm2-MdmX inh	PP1 inh confirm	PP5 counter
O=c1ccc2cc3c([nH]c4ccc(Br)cc43)oc-2c1O	-7.6	16.0	7.8	57.7*	0.8	18.7	36.8*	1.7
CC1Cc2cc(/C(O)=C3/C(=O)C(=O)N(CCN4CCOCC4)C3c3ccc([N+](=O)[O-])cc3)ccc2O1 (configuration not stated)	-0.2	-23.9	2.9	3.6	2.3	28.5	x	x
COc1ccc(-c2nc(-c3ccccc3)nc(N3CCN(C)CC3)c2C#N)cc1	x	45.5	2.4	2.4	0.0	47.2	x	x
Cc1ccc(C)n1-c1ccc(-c2nnco2)cc1	-7.5	22.9	0.1	23.5*	-7.3	-14.1	1.0	-3.3
Cc1cccc(/C=N/NC(=O)c2cc(-c3cccnc3)nc3ccccc23)c1	-5.9	1.6	1.7	77.7*	13.5	-14.5	-2.0	-1.4
CC(C)(CS(=O)(=O)[O-])NC(=O)CC[N+](C)(C)CCO	-7.1	1.8	4.2	70.5*	-1.4	17.5	55.8*	-3.7
O=C(Cc1csc(NC(=O)Nc2cccc(Cl)c2)n1)NC1CCCC1	x	-11.0	3.9	36.2*	-5.6	37.4	42.0*	-0.9
CN1CCN(C(c2ccccn2)c2cc(Cl)c3cccnc3c2O)CC1 (configuration not stated)	15.2	62.2	9.3	72.3*	100.7*	49.4	58.6*	6.0
CC1(c2ccc(Cl)cc2)NC(=O)N(CC(=O)Nc2ccc(N3CCCCC3)cc2)C1=O (configuration not stated)	4.8	-14.7	-2.2	38.9*	x	15.9	3.8	-2.2
COc1cc(NC(=O)C2C3CCC(O3)C2C(=O)O)cc(OC)c1 (configuration not stated)	-9.9	-1.5	80.4*	76.1*	5.0	34.0	20.6*	29.6*
COc1cc(NC(=O)CSc2nnc3c(n2)[nH]c2ccc(S(=O)(=O)NC(C)C)cc23)cc(OC)c1OC	1.9	4.2	-1.5	-0.5	9.1	5.1	x	x
COc1ccc2cc(C3(C)NC(=O)N(CC(=O)N4CCCCC4)C3=O)ccc2c1 (configuration not stated)	-5.9	1.0	x	x	x	12.3	x	x
Cc1ccc(C)c(CN2C(=O)C3CCCN3c3ccc(S(=O)(=O)N4CCOCC4)cc32)c1 (configuration not stated)	-3.2	-2.1	2.8	22.1*	u	4.6	22.2*	-0.3
COc1cc(/C=C(\C#N)C(=O)Nc2cccc(C(=O)O)c2)ccc1OCc1ccc(Cl)cc1	-2.5	-1.3	4.0	31.4*	-0.9	-172.6	24.2*	1.7
CSc1ccc(Cl)c(C(=O)OCC(=O)N(C)CCC#N)c1	3.9	-6.8	-0.2	-0.5	-9.2	10.2	x	x
O=c1cc(-c2ccccc2)[nH]n1-c1nc2ccccc2s1	4.9	98.0*	2.2	18.1*	8.7	43.3	7.9	2.0
CCN(CC)CCSc1nc(O)c(Cc2ccccc2)c(=O)n1-c1ccccc1	1.2	-3.1	0.8	0.2	-0.5	1.2	x	x
Cc1ccc(C)c(C(C)NC(=O)C2C3CCC(O3)C2C(=O)O)c1 (configuration not stated)	2.3	-1.9	82.0*	79.8*	-9.2	-11.8	33.1*	43.3*
CCc1nnc(NC(=O)CN2CCN(c3cccc(OC)c3)CC2)s1	x	-8.0	0.9	33.6*	1.6	2.3	-4.3	-4.4
C=CCOC(=O)C(=O)/C=C/c1ccc2c(c1)Cc1ccccc1-2	-3.7	19.6	2.0	21.4*	-5.5	12.9	17.7*	0.4
O=C(CSc1nnc(NC(=O)c2ccccc2F)s1)NC1CC1	1.2	-11.2	3.1	3.1	3.8	-7.6	x	x
COc1ccccc1NC(=O)c1cc2c(=O)n(C)c3ccccc3c2n1C	0.3	15.6	0.6	2.1	-8.7	31.1	x	x
CCc1cc2cccc(C)c2nc1SCC(=O)Nc1cc(C)on1	2.5	29.9	0.0	0.0	-19.5	20.1	x	x
COc1ccc(CNCC(O)COc2ccc(C(C)(C)c3ccccc3)cc2)cc1 (configuration not stated)	15.5	109.1*	3.4	23.8*	8.0	37.8	11.9	3.1
CCOC(=O)Cn1c(COc2ccccc2OC)[n+](C)c2ccccc21	0.7	-14.8	1.0	-7.8	1.4	32.4	x	x

Compound activity (PubChem)
